This passage reports inhibition results from ChEMBL document CHEMBL3433997, “St. Jude Leishmania screening dataset” (2016).

Holding throughout (assay type): functional
The target of assay [1] is Solute carrier family 2, facilitated glucose transporter member 1 (Homo sapiens) (UniProt P11166). Briefly: ST_JUDE_LEISH: Cytotoxicity at 2uM final concentration against transgenic Leishmania Mexicana promastigotes LmGLUT1 that are glucose transport deficient and complemented with the human glucose transporter GLUT1. Activity is measured by DNA content using SYBR green in vitro.
Sequence of Solute carrier family 2, facilitated glucose transporter member 1 (Homo sapiens) (P11166 whole entry): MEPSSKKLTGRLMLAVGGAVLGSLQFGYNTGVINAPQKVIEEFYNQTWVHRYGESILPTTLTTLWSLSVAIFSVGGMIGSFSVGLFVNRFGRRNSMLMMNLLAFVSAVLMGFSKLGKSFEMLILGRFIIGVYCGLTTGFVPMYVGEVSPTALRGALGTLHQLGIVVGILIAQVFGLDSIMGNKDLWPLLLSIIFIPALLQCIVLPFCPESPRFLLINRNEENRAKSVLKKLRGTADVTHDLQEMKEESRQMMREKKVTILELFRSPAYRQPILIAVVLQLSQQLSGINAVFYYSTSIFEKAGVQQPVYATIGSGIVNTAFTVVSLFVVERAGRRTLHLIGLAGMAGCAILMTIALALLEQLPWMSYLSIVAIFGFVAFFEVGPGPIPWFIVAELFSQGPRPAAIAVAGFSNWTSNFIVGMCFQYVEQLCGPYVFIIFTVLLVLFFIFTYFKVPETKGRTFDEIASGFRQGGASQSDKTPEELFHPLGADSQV

Assay [2] addresses Hexose transporter 1 (Plasmodium falciparum) (UniProt O97467). Briefly: ST_JUDE_LEISH: Cytotoxicity at 2uM final concentration against transgenic Leishmania Mexicana promastigotes LmPfHT that are glucose transport deficient and complemented with the Plasmodium falciparum hexose transporter. Activity is measured by DNA content using SYBR green in vitro.
Assay [3] deals with Glucose transporter (Leishmania mexicana) (UniProt O61059). Put plainly: ST_JUDE_LEISH: Cytotoxicity at 2uM final concentration against transgenic Leishmania Mexicana promastigotes LmGT2 that are glucose transport deficient and complemented with the L. Mexicana glucose transporter 2. Activity is measured by DNA content using SYBR green in vitro.

Molecules are shown by their SMILES.

Turning to `COc1cccc(OC)c1OCCCOc1c(C)nc(N)nc1N`, the inhibition – broadly, the share of the control response that was lost under treatment – in assay [1] turned out to be 0.61%; in assay [2], 1.79%; in assay [3], 0.4%.

With `CCn1c(-c2nonc2N)nc2c(-c3cccc(NC(=O)NC45CC6CC(CC(C6)C4)C5)c3)ncc(OCCCN)c21`, the results for the inhibition in assay [1], in assay [2] and in assay [3] were 2.53%, 1.83% and 2.53%, respectively.

Take `O=S(=O)(Nc1cc2c(cc1O)CCN(C1CCC1)CC2)c1ccc(Oc2ccc(F)cc2)cc1`: the inhibition in assay [1] was 2.05%; in assay [2], 1.02%; in assay [3], 0.51%.

For `O=C(NCc1cccc(F)c1)c1ccc(O)c(-c2cc(Cl)cc(Cl)c2)c1`, the figures for the inhibition in assay [1], in assay [2] and in assay [3] were 4.04%, 3.75% and 4.34%, respectively.
